# Measurements: ChEMBL document CHEMBL5308504, “Tm Shift (DSF) assay results for EUbOPEN Chemogenomics Library” (2023)
# Where “and” joins values, the source holds several entries; their conditions need not be identical. Equal entries are not always repeated.
# Key:
# [1] = target: Bromodomain-containing protein 4 (Homo sapiens) (UniProt O60885); conditions: Compound concentration 20.0 uM, Protein concentration 2.0 uM, Result type QC Liability
# [2] = target: T1, Transcription intermediary factor 1-alpha (Homo sapiens) (UniProt O15164); conditions: Compound concentration 20.0 uM, Protein concentration 2.0 uM, Result type QC Liability
# T1 sequence (whole entry): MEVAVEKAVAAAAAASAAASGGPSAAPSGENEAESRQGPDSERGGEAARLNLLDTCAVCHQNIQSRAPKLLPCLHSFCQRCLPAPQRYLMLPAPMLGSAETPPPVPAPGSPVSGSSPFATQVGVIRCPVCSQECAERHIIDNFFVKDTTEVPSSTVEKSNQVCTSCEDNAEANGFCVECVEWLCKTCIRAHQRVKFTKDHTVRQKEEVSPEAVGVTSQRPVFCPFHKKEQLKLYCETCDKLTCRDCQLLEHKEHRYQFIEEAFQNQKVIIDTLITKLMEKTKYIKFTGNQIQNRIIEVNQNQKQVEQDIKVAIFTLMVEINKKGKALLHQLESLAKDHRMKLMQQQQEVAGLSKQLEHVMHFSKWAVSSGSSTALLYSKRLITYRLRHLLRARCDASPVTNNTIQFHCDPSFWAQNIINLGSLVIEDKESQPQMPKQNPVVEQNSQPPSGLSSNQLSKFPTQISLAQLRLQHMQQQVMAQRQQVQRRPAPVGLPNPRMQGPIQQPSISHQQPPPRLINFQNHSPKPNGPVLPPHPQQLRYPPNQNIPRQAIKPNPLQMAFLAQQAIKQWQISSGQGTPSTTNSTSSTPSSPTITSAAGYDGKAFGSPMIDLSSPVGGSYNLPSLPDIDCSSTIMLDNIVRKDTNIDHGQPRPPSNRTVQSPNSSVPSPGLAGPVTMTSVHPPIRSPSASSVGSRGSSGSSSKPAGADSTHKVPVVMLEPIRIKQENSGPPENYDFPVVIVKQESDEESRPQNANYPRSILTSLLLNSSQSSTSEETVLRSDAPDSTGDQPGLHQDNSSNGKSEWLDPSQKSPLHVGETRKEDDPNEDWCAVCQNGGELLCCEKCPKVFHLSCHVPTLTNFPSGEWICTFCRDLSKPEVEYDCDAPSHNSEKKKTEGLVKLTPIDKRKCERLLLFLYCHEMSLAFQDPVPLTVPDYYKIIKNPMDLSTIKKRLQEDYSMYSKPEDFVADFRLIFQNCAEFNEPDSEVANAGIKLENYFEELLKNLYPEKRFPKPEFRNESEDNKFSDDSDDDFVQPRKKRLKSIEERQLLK
Structure (SMILES),ΔTm [1],ΔTm [2]
Cn1ncc(NC(=O)c2nc(-c3c(F)cccc3F)sc2N)c1N1CC[C@@H](N)[C@H](F)CC1,-1.02 °C,-1.63 °C
CN(C)C(=O)Cn1cc(-c2ccc(-c3nnc4ccccn34)cc2)cn1,-1.96 °C,0.35 °C
CC1(C)C[C@@H]1C(=O)N/C(=C\CCCCSC[C@H](N)C(=O)O)C(=O)O,-2.05 °C,-0.56 °C
CC(C)(C)C(=O)NCc1ccc(Cl)c(C(=O)Nc2ncc[nH]2)c1,-0.82 °C,-0.67 °C
CCS(=O)(=O)Nc1cccc(Oc2cncc(Nc3ccc(I)cc3F)c2C(N)=O)c1,-0.22 °C,1.47 °C
CC(C)N(CCCCOCC(=O)O)c1cnc(-c2ccccc2)c(-c2ccccc2)n1,-1.87 °C,-0.66 °C
COc1ccccc1-c1cc(Nc2cccc(CS(N)(=O)=O)c2)ncn1,-0.36 °C,-0.57 °C
CC(C)S(=O)(=O)c1ccccc1Nc1nc(N[C@@H]2CCCN(CCCCCCCNC(=O)COc3cccc4c3C(=O)N(C3CCC(=O)N(C)C3=O)C4=O)C2)ncc1Cl (some centres undefined),-2.43 °C,-1.22 °C
O=C(CCSCc1ccco1)NNC(=O)N1Cc2ccccc2Oc2ccc(Cl)cc21,-3.5 °C,-1.32 °C
CC(C)c1cnc(NC(=O)Cc2ccccc2)s1,-1.14 °C,-1.45 °C
Cn1c(C2(NC(=O)c3ccc4c(C5CCCC5)c(-c5ncc(Br)cn5)n(C)c4c3)CCC2)nc2ccc(/C=C/C(=O)O)cc21,0 °C and -4.93 °C,0.68 °C and -0.65 °C
CC(C)N1CCN(Cc2cnc(-c3cc(-c4cccc5[nH]ccc45)cc4[nH]ncc34)o2)CC1,0 °C,-2.06 °C
Cc1cc([N+](=O)[O-])c(NS(=O)(=O)c2cccc(C(=O)O)c2)cc1-c1cccnc1,-0.44 °C,-2.82 °C
O=C(Nc1ccc(-n2nc(-c3cccnc3)cc2C(F)(F)F)cn1)c1ccc(-c2ccccc2)c(F)c1,-2.41 °C,0.2 °C
COc1ccc(S(=O)(=O)N2CCOCC2)cc1Nc1ccc2c(n1)N(C1CCN(C)CC1)[C@H](C)C(=O)N2C,-8.74 °C,-1.33 °C
CCc1ccc(N(CC(C)C)S(=O)(=O)c2ccc(OCC3CCOCC3)c(CO)c2)cc1,-3.99 °C,-0.46 °C
Cc1cn([C@H](C)CC#N)c(=O)c2cc(Cn3nc(C(F)F)cc3Cl)nn12,-1.08 °C,-1.23 °C
